Measured values taken from PubChem BioAssay (NCATS).
Values joined by “and” are separate entries in the source; they are usually repeats but may differ in a detail not shown here. Equal entries are not always repeated. Results filed as inconclusive are left out. Active and inactive are the calls of the source. Unless noted, the call rests on the fitted dose curve; in most records, active means well fitted curve in the direction sought with a large enough effect; inconclusive means small, poorly fitted or top-dose-only effect, or another doubt; inactive means no such curve, though single readings can be large; an effect the other way counts as inactive or inconclusive.

Experiments:
[1] = qHTS assay for small molecule activators of the p53 signaling pathway (AID 651743; active means well fitted activation curve with a large enough effect in the signal ratio, not every such curve was filed as active; the % refers to the signal ratio; further: % of control where 0% means no effect); conditions: HCT-116 p53RE-bla, beta-lactamase FRET ratio, 16 h; hits give high values
Outline: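 Read-out is fluorescence intensity from the LiveBLAzer B/G FRET substrate, added for 2 hours at room temperature after HCT-116 p53RE-bla cells had been incubated with compounds for 16 hours at 37 C.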

[2] = qHTS assay for environmental chemicals that activate the Aryl hydrocarbon Receptor (AhR) signaling pathway (AID 651777); conditions: 1A2-DRE human hepatoma cells, luciferase, 24 h; hits give high values; further: % of control where 0% means no effect; nearly all actives have a fitted effect of over 15% in size
Outline: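 Concentration–response screening used 1,200 1A2-DRE cells per well, 24 hr compound exposure (37 C, 5% CO2), and One-Glo luminescence as the AhR-driven CYP1A2 reporter signal.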

[3] = target: Peroxisome proliferator-activated receptor alpha (Homo sapiens) (UniProt Q07869); experiment: qHTS assay for small molecule agonists of the peroxisome proliferator-activated receptor alpha (PPARalpha) signaling pathway (AID 651778); conditions: PathHunter PPARalpha complementation, chemiluminescence, 6 h; hits give high values; further: % of control where 0% means no effect
Peroxisome proliferator-activated receptor alpha (Homo sapiens), sequence (Q07869 whole entry, looked up): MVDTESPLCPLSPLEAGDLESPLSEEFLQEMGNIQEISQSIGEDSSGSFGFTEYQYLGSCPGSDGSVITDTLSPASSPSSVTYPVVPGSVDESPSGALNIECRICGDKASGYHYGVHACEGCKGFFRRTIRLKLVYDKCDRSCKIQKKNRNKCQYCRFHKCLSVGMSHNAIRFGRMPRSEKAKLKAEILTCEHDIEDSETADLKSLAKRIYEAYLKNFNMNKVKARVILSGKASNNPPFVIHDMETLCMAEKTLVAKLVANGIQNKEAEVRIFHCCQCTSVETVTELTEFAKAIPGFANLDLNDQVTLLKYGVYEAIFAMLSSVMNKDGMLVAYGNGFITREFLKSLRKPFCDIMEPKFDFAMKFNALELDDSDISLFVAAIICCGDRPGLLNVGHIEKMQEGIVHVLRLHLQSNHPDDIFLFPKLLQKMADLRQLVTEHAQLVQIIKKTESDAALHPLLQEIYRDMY
Outline: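 Chemiluminescence from complemented enzyme reported PPARalpha activation in cells after 6 hr of compound treatment at 37 C. The detection reagent was incubated for 60 min at room temperature, and compounds were scored as agonists.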

[4] = target: Nuclear receptor ROR-gamma (Homo sapiens) (UniProt P51449); experiment: qHTS assay for small molecule antagonists of the retinoid-related orphan receptor gamma (ROR-gamma) signaling pathway (AID 651802); conditions: ROR-gamma antagonist cell reporter assay; series mostly up to 92.2 µM; further: nearly all actives have a fitted effect of over 60% in size; further: potency means the concentration at half of the fitted maximal effect
Nuclear receptor ROR-gamma (Homo sapiens), sequence (P51449 whole entry, looked up): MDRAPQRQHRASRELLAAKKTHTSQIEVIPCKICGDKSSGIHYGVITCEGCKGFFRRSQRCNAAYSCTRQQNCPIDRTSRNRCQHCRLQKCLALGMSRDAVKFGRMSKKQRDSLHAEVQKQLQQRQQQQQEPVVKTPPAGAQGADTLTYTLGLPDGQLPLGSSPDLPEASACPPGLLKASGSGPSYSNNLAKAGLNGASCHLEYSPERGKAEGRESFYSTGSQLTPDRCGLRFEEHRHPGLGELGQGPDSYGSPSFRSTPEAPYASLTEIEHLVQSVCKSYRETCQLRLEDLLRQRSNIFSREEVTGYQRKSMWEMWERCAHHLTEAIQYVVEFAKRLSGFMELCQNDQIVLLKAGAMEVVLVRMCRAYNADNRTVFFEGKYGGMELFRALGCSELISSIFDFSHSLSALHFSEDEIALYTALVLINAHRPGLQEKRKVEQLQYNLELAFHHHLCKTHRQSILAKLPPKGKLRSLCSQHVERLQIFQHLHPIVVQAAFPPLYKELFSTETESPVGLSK
Outline: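 CHO cells with TET-inducible ROR-gamma and RORE-luciferase reporter, dosed then doxycycline-induced. After 16 h at 37C, One-Glo luminescence read; decreased signal indicates antagonism.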

[5] = qHTS assay for small molecule agonists of the antioxidant response element (ARE) signaling pathway (AID 651741; active means well fitted activation curve with a large enough effect in the signal ratio; the % refers to the signal ratio; further: potency means the concentration at half of the fitted maximal effect; on activation: % of control where 0% means no effect); conditions: HepG2 ARE-bla reporter, beta-lactamase FRET ratio, 16 h; series mostly up to 96 µM
Outline: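 Quantitative HTS in HepG2 cells stably expressing an ARE-beta-lactamase reporter; 16 h compound exposure at 37 C, followed by 2 h room-temperature incubation with LiveBLAzer B/G FRET substrate and fluorescence measurement.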

[6] = target: Tumor necrosis factor (Homo sapiens) (UniProt P01375); experiment: qHTS assay to identify small molecules that stimulate Tumor Necrosis Factor-alpha (TNF-alpha) secretion (AID 651757; active means well fitted curve in the direction sought with a large enough effect in the signal ratio; the % refers to the signal ratio; further: 0% is about no effect); conditions: Human cells, HTRF 665/615 ratio; series mostly up to 92.2 µM
Tumor necrosis factor (Homo sapiens), sequence (P01375 whole entry, looked up): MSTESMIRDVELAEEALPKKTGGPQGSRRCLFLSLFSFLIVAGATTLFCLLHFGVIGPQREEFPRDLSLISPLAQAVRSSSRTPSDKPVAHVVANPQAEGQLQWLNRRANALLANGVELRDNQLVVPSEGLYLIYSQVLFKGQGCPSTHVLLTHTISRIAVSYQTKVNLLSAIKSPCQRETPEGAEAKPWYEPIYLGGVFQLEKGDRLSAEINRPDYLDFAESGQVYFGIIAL
Outline: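 THP-1 cells (3000/well) exposed to compounds 17 hrs at 37 C. Secreted TNF-alpha detected by HTRF with cryptate- and XL665-labeled anti-TNF-alpha antibodies after 3 hr at room temperature.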

[7] = qHTS assay for small molecule disruptors of the mitochondrial membrane potential - 1 hr assay (AID 651754; calls by dose curve; further: nearly all actives have a fitted effect of over 35% in size; further: potency means the concentration at half of the fitted maximal effect); conditions: series mostly up to 92.2 µM
Outline: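 HepG2 cells, attached overnight, were exposed to compound for 1 hr at 37C, then stained 30 min with a potentiometric dye. Ratio of red aggregate (590nm) to green monomer (535nm) fluorescence reports membrane potential; collapse shifts signal toward green.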

[8] = qHTS assay for small molecule disruptors of the mitochondrial membrane potential - 5 hr assay (AID 651755; calls by dose curve; further: nearly all actives have a fitted effect of over 40% in size; further: potency means the concentration at half of the fitted maximal effect); conditions: JC-1-type ratio dye; series mostly up to 92.2 µM
Outline: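 HepG2, 2,000 cells/well, overnight attach; cpd or DMSO 5 hr, 37C/5% CO2; Mito-MPS 30 min 37C; fluor 490/535 + 540/590 nm.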

[9] = qHTS assay to identify small molecules that stimulate interleukin-8 (IL-8) secretion (AID 651758; active means well fitted activation curve with a large enough effect in the signal ratio; the % refers to the signal ratio; further: 0% is about no effect); conditions: HTRF ratio (665/615); series mostly up to 92.2 µM
Outline: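 Secreted IL-8 measured by TR-FRET sandwich (cryptate and XL665 antibodies) from THP-1 cells exposed to compound overnight (16 hrs, 37 C).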

SMILES | activation [1] | activation [2] | max response [3] | Potency [4] | Potency [5] | outcome [6] | Potency [7] | Potency [8] | outcome [9]
Cc1cc(CC(=O)O)n(C)c1C(=O)c1ccc(Cl)cc1 | -3.75% (inactive) | 0.224% (inactive) | -2.08% (inactive) | inactive | – | – | – | – | –
CC1(C)[C@@H]2CC[C@@]1(C)C(=O)C2 | 0.0082% (inactive) | 1.1% (inactive) | 1.14% (inactive) | inactive | inactive | inactive | – | – | –
COc1ccccc1O | -3.15% (inactive) and 0.213% (inactive) and 1.06% (inactive) | 0.592% (inactive) and -0.634% (inactive) and 2.1% (inactive) | -1.16% (inactive) and 0.39% (inactive) and -4.81% (inactive) | inactive | inactive | inactive | – | – | –
O=S(=O)(O)NC1CCCCC1 | – | 1.78% (inactive) | -1.02% (inactive) | – | – | – | – | – | –
[Cl][In]([Cl])[Cl] | -6.82% (inactive) | 0.307% (inactive) | -1.33% (inactive) | inactive | – | inactive | inactive | inactive | –
CC1=C(/C=C/C(C)=C/C=C/C(C)=C/C(=O)O)C(C)(C)CCC1 | 1.97% (inactive) and 6.17% (inactive) | 4.57% (inactive) and 7.11% (inactive) | -0.0468% (inactive) and 3.03% (inactive) | – | 54.5 µM (active) | – | – | – | –
NC(=O)N/N=C/c1ccc([N+](=O)[O-])o1 | -0.844% (inactive) and -0.297% (inactive) | 5.25% (inactive) and 3.59% (inactive) | 0.128% (inactive) and 1.29% (inactive) | – | 17.2 µM (active) and 21.1 µM (active) | – | – | inactive | inactive
O=C1O[C@H]([C@@H](O)CO)C(O)=C1O | -0.0449% (inactive) and -0.779% (inactive) | 0.758% (inactive) and 0.0107% (inactive) | -1.42% (inactive) and -0.305% (inactive) | inactive | 61.1 µM (active) | inactive | – | – | –
CC(O)COc1ccccc1 (configuration not stated) | 2.15% (inactive) | 1.38% (inactive) | -0.783% (inactive) | – | inactive | – | – | – | –
NC(=O)c1ncn([C@@H]2O[C@H](CO)[C@@H](O)[C@H]2O)n1 | – | 0.173% (inactive) | -11% (inactive) | – | inactive | inactive | – | – | –
C[C@]12CC[C@@H]3c4ccc(O)cc4CC[C@H]3[C@@H]1CCC2=O | 0.661% (inactive) | 0.316% (inactive) | -1.03% (inactive) | – | – | – | – | – | –
Oc1cccc(O)c1 | 5.92% (inactive) | 2.18% (inactive) | -10.6% (inactive) | – | – | inactive | inactive | inactive | –
NCCNCCNCCNCCN | – | -0.491% (inactive) and -2.35% (inactive) | -1.59% (inactive) and -2.29% (inactive) | inactive | inactive | inactive | – | – | –
Cc1cccc(Nc2cc(Cl)nc(SCC(=O)O)n2)c1C | 4.88% (inactive) | -1.86% (inactive) | -1.35% (inactive) | – | inactive | – | – | – | –
CCOC(=O)c1ccc(O)cc1 | -7.13% (inactive) | 6.21% (inactive) | -1.04% (inactive) | – | – | – | – | – | –
CCCCOC(=O)c1ccc(O)cc1 | 1.4% (inactive) and -3.01% (inactive) | 6.66% (inactive) and 14.1% (inactive) | -8.78% (inactive) and 4.43% (inactive) | inactive | 30.6 µM (active) | inactive | – | 37.6 µM (active) | –
CN(C)CCCN1c2ccccc2Sc2ccc(Cl)cc21 | 10.1% (inactive) | 3.61% (inactive) | -0.127% (inactive) | – | – | – | – | – | –
Cc1c(O)cccc1C(=O)N[C@@H](CSc1ccccc1)[C@H](O)CN1C[C@H]2CCCC[C@H]2C[C@H]1C(=O)NC(C)(C)C | 10.5% (inactive) | -9.16% (inactive) | -6.84% (inactive) | 8.41 µM (active) | 26.6 µM (active) | inactive | 42.2 µM (active) | 66.8 µM (active) | –
CNC(=O)Oc1ccc2c(c1)[C@]1(C)CCN(C)[C@@H]1N2C | -2.62% (inactive) | 2.6% (inactive) | -3.11% (inactive) | – | – | – | – | – | –
COc1ccc(Cl)cc1C(=O)NCCc1ccc(S(=O)(=O)NC(=O)NC2CCCCC2)cc1 | -6.63% (inactive) | 1.06% (inactive) | 0.201% (inactive) | – | – | – | – | – | –
CN(C)CCCN1c2ccccc2CCc2ccccc21 | -6.39% (inactive) | -0.861% (inactive) | – | – | – | – | – | – | –
COC(=O)C1=C(C)NC(C)=C(C(=O)OC)C1c1ccccc1[N+](=O)[O-] | -2.95% (inactive) | 3.95% (inactive) | -2.24% (inactive) | – | – | – | inactive | inactive | inactive
